# Where a name gives a salt, the structure may show the parent alone. ± gives the standard deviation of the averaged measurements.
# System: mESC LDLR-Dup GFP reporter (SpCas9 MH-deletion repair)
# Experiment: fraction of GFP+ cells relative to DMSO control (fold change); higher = more MH-deletion repair to in-frame LDLR (or more editing)
# Conditions: 2 µM; 7 days post-transfection
row,SMILES,fraction of GFP+ cells
1,Nc1nc2[nH]cc(CCc3ccc(C(=O)N[C@@H](CCC(=O)O)C(=O)O)cc3)c2c(=O)[nH]1 [Pemetrexed Disodium Hydrate],1.69 ± 0.34
2,CC(C)(O)[C@@H]1CC[C@](C)([C@H]2[C@@H](O)C[C@@]3(C)[C@@H]4C[C@H](O)[C@H]5C(C)(C)[C@@H](O)CC[C@@]56C[C@@]46CC[C@]23C)O1 [Cycloastragenol],0.966 ± 0.08
3,Nc1ncn([C@@H]2O[C@H](CO)[C@@H](O)[C@H]2O)c(=O)n1 [Azacitidine],1.1 ± 0.089
4,O=C(O)c1cc(I)ccc1NC(=O)[C@H](Cc1ccccc1)NCc1ccccc1,1.89 ± 0.36
5,Cc1nc(-c2cccnc2)sc1C(=O)Nc1ccccc1-c1cn2c(CN3CCOCC3)csc2n1,1.34 ± 0.54
6,CC1(C)CCC2=C(O1)c1ccccc1C(=O)C2=O [Beta-Lapachone],0.973 ± 0.027
7,O=C(O[C@@H]1Cc2c(O)cc(O)cc2O[C@@H]1c1cc(O)c(O)c(O)c1)c1cc(O)c(O)c(O)c1 [(-)-Epigallocatechin Gallate],0.828 ± 0.097
8,Nc1nc(=O)c2nc(CNc3ccc(C(=O)N[C@@H](CCC(=O)O)C(=O)O)cc3)cnc2[nH]1 [Folic acid],1.24 ± 0.46
9,C=C(C)[C@@H]1CC[C@]2(C(=O)O)CC[C@]3(C)[C@H](CC[C@@H]4[C@@]5(C)CC[C@H](O)C(C)(C)[C@@H]5CC[C@]43C)[C@@H]12 [Betulinic acid],0.997 ± 0.13
10,O=S(=O)(c1cccc2cnccc12)N1CCCNCC1 [Fasudil (HA-1077) HCl],2.2 ± 0.25
11,C=CCc1ccc(O)c(-c2cc(CC=C)ccc2O)c1 [Magnolol],0.713 ± 0.084
12,O=c1[nH]c(=O)n([C@H]2C[C@H](O)[C@@H](CO)O2)cc1C(F)(F)F [Trifluridine],2.69
13,CCn1cc(C(=O)O)c(=O)c2cc(F)c(N3CCNCC3)nc21 [Enoxacin],1.04 ± 0.096
14,COc1cc2ncnc(-n3nc(-c4ccccn4)nc3N)c2cc1OC,0.973 ± 0.34
15,CC(N)C12CC3CC(CC(C3)C1)C2 (stereo not drawn) [Rimantadine Hydrochloride],0.701 ± 0.034
16,CSc1nc2cc(Cl)c(Oc3cccc(Cl)c3Cl)cc2[nH]1 [Triclabendazole],1.67 ± 0.26
17,CCN1/C(=C/C(C)=O)Sc2ccc(OC)cc21,0.802 ± 0.095

row,SMILES,fraction of GFP+ cells
1,Cc1cc(N2C[C@@H](C)N[C@@H](C)C2)ncc1-c1ccc(-c2nc3c(ccn3C)c(=O)[nH]2)cc1,0.927 ± 0.33
2,Nc1ncnc2c1ncn2[C@@H]1O[C@H](CO)[C@@H](O)[C@@H]1O [Vidarabine],1.26 ± 0.36
3,NC(=O)C1CCCc2c1[nH]c1ccc(Cl)cc21 (stereo not drawn) [Selisistat (EX 527)],1.18 ± 0.47
4,CCc1c(Cl)c(O)c(Cl)c(O)c1C(=O)O[C@H]1[C@H](O)[C@H](OC)[C@H](OC/C2=C\C=C\C[C@H](O)/C(C)=C/[C@H](CC)[C@@H](O[C@@H]3OC(C)(C)[C@@H](OC(=O)C(C)C)[C@H](O)[C@@H]3O)/C(C)=C/C(C)=C/C[C@@H]([C@@H](C)O)OC2=O)O[C@@H]1C [Fidaxomicin],2.81 ± 0.44
5,"CC[C@H](CO)Nc1nc(NCc2ccccc2)c2ncn(C(C)C)c2n1 [Roscovitine (Seliciclib,CYC202)]",1.06 ± 0.096
6,Cc1ccc(CNc2ncnc3ccc(-c4ccc(CO)o4)cc23)o1,1.08 ± 0.19
7,O=C1CCc2c(ccc3ccccc23)O1 [Splitomicin],0.636 ± 0.11
8,Cn1cc(C(=O)Nc2ccc3c(c2)OCCO3)c2ccccc2c1=O,1.33 ± 0.53
9,CS(=O)(=O)c1ccc(-c2cnc(N)c(C(=O)Nc3ccccc3)n2)cc1,0.582 ± 0.061
10,Nc1[nH]cnc2ncnc1-2 [Adenine sulfate],1.1 ± 0.025
11,N#CSc1cc(SC#N)c(N)nc1N,1.23 ± 0.14
12,NCCOc1cc(C(=O)Nc2cc(OCCN)c3ccccc3n2)nc(C(=O)Nc2cc(OCCN)c3ccccc3n2)c1 [Pyridostatin Trifluoroacetate Salt],0.824
13,C/C(=C\C(=O)OCCCCCCCCC(=O)O)C[C@@H]1OC[C@H](C[C@@H]2O[C@H]2[C@@H](C)[C@H](C)O)[C@@H](O)[C@H]1O [Mupirocin],1.12 ± 0.3
14,CSc1ccc(C(=O)/C=C/c2cc(C)c(OC(C)(C)C(=O)O)c(C)c2)cc1 [Elafibranor],1.63 ± 0.59
15,CNC(=O)c1nn(C)c2c1C(C)(C)Cc1cnc(Nc3ccc(N4CCN(C)CC4)cc3)nc1-2,0.352 ± 0.06
16,CN(C)CCCCC(=O)Nc1ccc(NC(=S)NC(=O)c2ccc(C(C)(C)C)cc2)cc1 [Tenovin-6],0.625 ± 0.2

# Source: the supplement of paper PMC8387472
